Luc counter = Counterscreen for Luciferase (Kinase-Glo TM) Inhibition; Luciferin 4-monooxygenase (Photuris pensylvanica), Q27757; Kinase-Glo luciferase, ATP luminescence, 8 min; hit rate 0.28% among 200,000; AID 1379, 2008; Potency, µM (top dose mostly 38.3 µM), for the others: at the top dose activity change, negative = inhibition, hits mostly inhibitors; further: nearly all actives have a fitted effect of over 60% in size
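Compound is pinned into ATP-containing buffer (10 uM ATP, imidazole pH 7.2, 7 mM MgCl2). Kinase-Glo luciferase reagent is then added. Light output is recorded following an 8-min room-temperature incubation.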
IMPase Li inh = qHTS Assay for Identifying the Cell-Membrane Permeable IMPase Inhibitors: Potentiation with Lithium; CHO-M1 cells, IP1 TR-FRET (IP-One), carbachol + lithium; Potency, µM (doses to about 59.4 µM), for inactives: top-dose activity, negative = IMPase inhibition, most hits filed as inhibitors; hit rate 0.35% among 210,000;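 further: IP1 builds up when IMPase is blocked and the TR-FRET signal falls; plate controls were basal vehicle for no effect and high inhibitor control for full effect; nearly all actives have a fitted effect of over 50% in size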
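CHO-M1, 2000 cells/well, 16–30 h culture; cpd + low Li+, 30 min 37C; lysis with d2-IP1/Eu-anti-IP1 Ab, 10 min RT; TR-FRET 665/620 ratio and 620 channel; AC50 via Hill.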
LMNA splice mod = qHTS Assay for Modulators of Lamin A Splicing | HeLa LMNA splicing GFP/RFP minigene ratio, 48 h | Potency, µM (top dose mostly 46.1 µM), for inactives: top-dose ratio change, negative = inhibition, actives largely listed as inhibitors | hit rate 0.01% among 200,000 | AID 1487, 2009; active means well fitted inhibition curve with a large enough effect in the signal ratio, with a control signal flat, not every such curve was filed as active; inconclusive means small, poorly fitted or top-dose-only effect, or effect the other way, or a change in a side signal; the % refers to the signal ratio
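S3 HeLa cells stably expressing lamin A-EGFP splicing minigene plus DsRed2, 600 cells/well, 48 h compound exposure at 37C. Laser-scanning cytometry; analysed as GFP (500-530 nm)/RFP (575-640 nm) total intensity ratio; 0.5% DMSO vehicle.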
ALDH1A1 inh = qHTS Assay for Inhibitors of Aldehyde Dehydrogenase 1 (ALDH1A1); Aldehyde dehydrogenase 1A1 (Homo sapiens), P00352; Purified ALDH1A1, NADH fluorescence, propionaldehyde substrate; Potency, µM (series often up to 75.3 µM), inactives show top-dose activity, negative = inhibition, most hits filed as inhibitors; hit rate 7.3% among 220,000; active means well fitted inhibition curve with a large enough effect, not every such curve was filed as active; inconclusive means small, poorly fitted or top-dose-only effect, or another doubt; inactive means no such curve, though single readings can be large or run the other way;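 further: plate controls were no enzyme wells and a reference inhibitor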
Target sequence (P00352 whole entry, looked up): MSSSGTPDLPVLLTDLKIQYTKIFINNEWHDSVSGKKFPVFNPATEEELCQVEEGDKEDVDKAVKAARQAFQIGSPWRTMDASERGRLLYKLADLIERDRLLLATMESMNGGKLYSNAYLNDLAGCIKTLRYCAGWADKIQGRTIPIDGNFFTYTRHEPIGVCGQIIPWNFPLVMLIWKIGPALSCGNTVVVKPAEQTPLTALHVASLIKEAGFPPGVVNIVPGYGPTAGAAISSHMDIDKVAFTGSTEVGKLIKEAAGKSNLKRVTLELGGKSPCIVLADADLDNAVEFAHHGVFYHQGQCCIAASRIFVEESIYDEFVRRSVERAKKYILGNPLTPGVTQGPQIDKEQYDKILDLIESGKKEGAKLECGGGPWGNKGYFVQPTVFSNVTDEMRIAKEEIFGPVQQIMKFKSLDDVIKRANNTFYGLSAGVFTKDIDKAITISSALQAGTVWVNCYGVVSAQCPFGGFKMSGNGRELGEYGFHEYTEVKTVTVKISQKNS
HPGD inh = qHTS Assay for Inhibitors of HPGD (15-Hydroxyprostaglandin Dehydrogenase); 15-hydroxyprostaglandin dehydrogenase [NAD(+)] (Homo sapiens), P15428; purified HPGD, NADH fluorescence kinetic, PGE2 substrate; Potency, µM, inactives show at the top dose activity change, negative = inhibition, actives largely listed as inhibitors; hit rate 4.3% among 150,000; active means well fitted inhibition curve with a large enough effect, not every such curve was filed as active; inconclusive means small, poorly fitted or top-dose-only effect, or another doubt; inactive means no such curve, though single readings can be large or run the other way
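20 nM HPGD preincubated 15 min at room temperature with compound in 50 mM Tris-HCl pH 8, 0.01% Tween 20. Started with 1 mM NAD+ and 30 uM prostaglandin E2; NADH fluorescence (360/450 nm) read 5 times over 30-s intervals, last minus first.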
Numbers without * were called inactive; ? = inconclusive; . = no result given; [ ] = dose if it differs, or a comment. Hits are enriched below; roughly 9% of the tested compounds scored in any of these assays. Unless noted, the call rests on the fitted dose curve; in most records, active means well fitted curve in the direction sought with a large enough effect; inconclusive means small, poorly fitted or top-dose-only effect, or another doubt; inactive means no such curve, though single readings can be large; an effect the other way counts as inactive or inconclusive. Unless noted, on the % scale 0 is the no-effect control and ±100 the full control effect; potency means the concentration at half of the fitted maximal effect.

SMILES	Luc counter	IMPase Li inh	LMNA splice mod	ALDH1A1 inh	HPGD inh
O=C(CSc1n[nH]c(-c2cccs2)n1)NCc1ccc2c(c1)OCO2	17.5%	24.4%[38.3 µM]	15.9%	0.6%	12.6µM*
COC(=O)C1=C(C)[C@@H](O)[C@@H](C)[C@](C)(c2cc(OC)c(C)c(OC)c2COc2ccccc2)O1	-0.5%	15.6%	.	10.6%	-10.3%
O=C(c1ccco1)[C@@H]1[C@@H]2C(=O)N(c3ccc(F)cc3)C(=O)[C@@H]2C2c3ccccc3C=CN21 (stereo partly drawn)	-11.6%	-10.5%[38.3 µM]	2.3%	12.6µM*	31.6µM*
O=c1c(/C=N/O)c(Nc2ccccc2)nc2ccccn12	5.0%	13.3%[38.3 µM]	4.8%	?	0.562µM*
O=C(c1ccccc1)N1CCN(C(=O)c2ccc3c(c2)OCCO3)CC1	-1.9%	7.1%	-16.7%[46 µM]	?	.
CC[C@H](C)[C@@H](NC(=O)O[C@@H]1Cc2cc(OC)ccc2O[C@H]1c1cccc(OC)c1)C(=O)OC	-0.5%	29.5%	.	3.9%	-2.3%
CCN(CC)CCNC(=O)CSc1c2c(nc3cc(Cl)ccc13)CCCC2	8.6%	-5.7%	.	3.9%	.
O=C(NCCNCc1cccs1)c1ccccc1F	1.5%	10.0%	?	-15.6%	.
CCC(=O)OCN1C(=O)C=CC1=O	-5.1%[7.66 µM]	-2.6%	.	1µM*	?
Cc1ccc2nc(NC(=O)c3ccc4ncsc4c3)sc2c1	2.0%	-1.7%[38.3 µM]	-4.4%	?	?
COc1ccc(-c2csc(/C(C#N)=C(\O)CSc3nccn3C)n2)cc1OC	-2.2%	1.5%[38.3 µM]	-2.2%	8.91µM*	25.1µM*
CC1=C2[C@H](/C=C(\C)C(=O)O)CC[C@@H](C)[C@H]2CC1	.	2.1%	.	17.8µM*	-4.7%
COc1ccc(/C=C2\OC(=S)N(C)C2=O)cc1	-2.4%	10.2%	?	20µM*	-8.6%
CC1(C)Cc2ccccc2C(C(Cc2ccccc2)C(N)=O)=N1 (stereo not drawn)	-2.3%	17.1%	18.1%[46 µM]	5.0%	.
CCc1ccc(NC(=O)CSC2=Nc3ccccc3C3=NC(CC(=O)NCc4ccccc4)C(=O)N23)cc1 (stereo not drawn)	.	.	-9.0%[46 µM]	.	.
CN1CCN(C(=O)c2ccc(C(C)(C)C)cc2)CC1	-1.3%	0.1%[38.3 µM]	-4.3%	-7.7%	11.2µM*
CC1CCN(C(=O)COc2ccccc2F)CC1	-2.1%	-5.4%[38.3 µM]	2.4%	-5.9%	25.1µM*
O=C(NCc1cccc(Cl)c1)C1CCCN(c2nn3cc(-c4ccc(F)cc4)nc3s2)C1 (stereo not drawn)	.	.	-5.0%[46 µM]	.	.
COc1ccc(-c2cc(C(F)(F)F)n3nc(C(=O)N4CCCC4)cc3n2)cc1	0.5%	1.0%[38.3 µM]	-2.1%	?	?
COc1cccc(-n2c(C)cc(/C=C3/C(=N)N4C(=NC3=O)SN=C4S(C)(=O)=O)c2C)c1	1.5%	6.0%	.	31.6µM*	.
NNc1ccc(Cl)nn1	.	.	.	17.8µM*	.
O=C(Cc1cccs1)N1CCC(c2nc3c(nnn3Cc3ccccc3)c(=O)[nH]2)CC1	2.8%	-19.1%[38.3 µM]	12.6%	?	4.47µM*
O=C(c1cccnc1)N1CCN(Cc2cccc(Br)c2)CC1	-2.5%	8.9%[38.3 µM]	-4.5%	10µM*	-10.9%
Cc1ccc(C)c(NC(=O)CSc2nc(=O)n(CCN3CCOCC3)c3c2CCC3)c1	.	.	14.0%[46 µM]	.	.
CCOC(=O)c1cc(C#N)c(NCc2ccccc2)nc1C	-5.6%	0.5%[38.3 µM]	8.3%	?	-27.3%
SMILES	Luc counter	IMPase Li inh	LMNA splice mod	ALDH1A1 inh	HPGD inh
COc1ccc(NC(=O)c2cccc(S(=O)(=O)N3CCc4ccccc43)c2)cn1	3.4%	21.2%	-24.5%[46 µM]	3.16µM*	.
O=C(CC(=O)c1ccncc1)c1ccccc1	-4.4%[7.66 µM]	-3.9%	.	3.55µM*	3.55µM*
CC1=C(c2ccc(C)c(C)c2)S(=O)(=O)N(Cc2ccc(C(=O)NC(C)c3ccccc3)cc2)C1=O (stereo not drawn)	.	.	-4.8%[46 µM]	.	.
Cc1cc(C)n2c(SCC(=O)Nc3ccc(F)cc3)nnc2n1	.	.	.	14.1µM*	.
CCOP(=O)(c1ccc(N(C)C)cc1)C(O)c1ccccc1 (stereo not drawn)	-0.3%	30.1%[38.3 µM]	5.1%	0.2%	-8.2%
Cc1ccc(Cc2c[nH]c(=S)s2)cc1	-1.1%	3.4%	.	8.91µM*	.
